High-throughput results (PubChem)
Mtb betalactam: beta-lactam sensitization of Mtb H37Rv, H37Rv | hit rate 0.27% among 330,000 | AID 434955, 2010 | M. tuberculosis H37Rv growth with meropenem, percent inhibition | inhibition, % at 25 µM; call rule not given here;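 further: growth measured after seven days incubation then overnight dye step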
BioA inh: M. tuberculosis BioA enzyme inhibitors, primary screen, biochemical, plate reader, single point, HTS; purified M. tuberculosis BioA enzyme; inhibition, % at 9.99 µM; 7,8-diaminopelargonic acid synthase BioA (Mycobacterium tuberculosis); hit rate 0.096% among 360,000; in the data active means inhibition above about 40%; inconclusive means no clear call, values can overlap the other calls
Sa ugtP lethal: growth inhibition of ugtP-null S. aureus, primary screen, RN4220 ugtP deletion, OD600 | hit rate 0.54% among 330,000 | growth inhibition, % (concentration not given with the values) | 16 h | AID 1259309, 2017; in the data active means growth inhibition above about 68%
PfHsp40 yeast: rescue of yeast from PfHsp40 toxicity, primary screen, S. cerevisiae, ATP luminescence. S. cerevisiae expressing PfHsp40, growth rescue. growth rescue, % at 12.5 µM. hit rate 0.68% among 340,000; in the data active means growth rescue above about 28%, passing the limit was not always enough; inconclusive means no clear call, values can overlap the other calls;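 further: yeast W303a lacking pdr1 and pdr3 grown in galactose medium; growth measured after three days at 30 °C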
Sa RN4220 lethal: growth inhibition of S. aureus RN4220, primary screen, OD600. 16 h. inhibition, % (no concentration beside the values). hit rate 0.33% among 330,000. AID 1259311, 2017; in the data active means inhibition above about 85%
Hits are given with their value; . = inactive; ? = inconclusive; / = no result shown. In the library only some 0.9% were active in any assay of this set; here they are far more common.

SMILES	Mtb betalactam	BioA inh	Sa ugtP lethal	PfHsp40 yeast	Sa RN4220 lethal
O=[N+]([O-])c1ccc(NC(=S)NCCc2ccc(Cl)cc2)cc1	.	/	100	.	101
CC=CC=CC(=O)Nc1cccc(C2=NOC3(C2)CC(C(N)=O)N(C(=O)c2cc([N+](=O)[O-])cc([N+](=O)[O-])c2)C3)c1 (stereo not given)	/	/	.	/	.
COc1cc(/C=N/NC(N)=S)cc(Br)c1OCc1ccccc1F	.	/	/	.	/
O=[N+]([O-])c1ccc(NC(=S)NCCc2ccccc2)cc1	.	/	.	.	.
COCCNC(=S)N/N=C(\C)CCc1ccc2c(c1)OCO2	.	.	/	34.8	/
Oc1ccccc1-c1cc(-c2ccc3c(c2)OCCO3)n[nH]1	.	.	.	476	.
Cc1cc(C)cc(NC(=O)COC(=O)CCCNC(=O)c2ccc(Cl)cc2)c1	.	/	99	.	.
Cn1c(=O)c(C(=O)NNC(=O)c2cccc(Cl)c2)c(O)c2ccccc21	.	.	100.2	.	100.4
COc1ccc2c(c1)C[C@]1(C)c3ccccc3C(=O)N(Cc3ccccc3)C21 (stereo not given in full)	/	/	.	/	.
Cc1cc(C)c2nc(N3C(=O)C(O)=C(C(=O)c4ccco4)C3c3cccc(O)c3)sc2c1 (stereo not given)	.	.	88	.	.
NC(=O)CNC(=O)C1CC2(CC(c3ccccc3)=NO2)CN1C(=O)c1ccc(Br)cc1 (stereo not given)	/	/	.	/	.
CCCCC/C=C/C1=CC(=O)C[C@H](c2ccc(OC)cc2)C1	.	.	.	44	.
O=C(COc1ccccc1)Nc1nccs1	.	.	.	57	.
O=C(O)c1cc(-c2ccc3c(c2)OCCO3)n[nH]1	.	.	.	.	.
O=C(O)CSc1nnc(COc2cccc3ccccc23)n1Cc1ccccc1	.	/	.	.	.
CCOc1cccc(C=NNC(=S)Nc2cc(S(=O)(=O)N3CCOCC3)ccc2N2CCOCC2)c1O	/	/	.	/	.
Fc1cccc(CCN2C(=S)NC[C@@H]2CC2CCCCC2)c1	.	.	/	122	/
CN1CC2C3C(=O)N(Cc4ccccc4)C(=O)C3[C@](Cc3ccccc3)(C1=O)N2C(=O)c1ccc(Cl)cc1 (stereo not given in full)	/	/	.	/	.
COc1ccc(-c2ccnc(SCC(=O)N3CCN(c4ccccc4)CC3)n2)cc1	.	.	.	105	.
COc1c(O)c(=O)n2c3ccccc3c3ccnc1c32	.	.	.	66	.
Cc1ccccc1-n1c(C)cc(/C=C(\C#N)C(=O)NCC2CCCO2)c1C (stereo not given)	.	.	.	30.3	.
C#CCOCCOCCOCCNc1nc(N2CCN(C(=O)C(Cc3cc4ccccc4[nH]3)n3cc(C(N)CC(C)C)nn3)CC2)nc(N2CCN(C(=O)C(CCC(=O)O)n3cc(C(N)C(C)CC)nn3)CC2)n1 (stereo not given)	/	/	.	/	.
CC1(C)CC[C@]2(C(=O)O)CC[C@]3(C)C(=CC[C@@H]4[C@@]5(C)CC[C@H](O)C(C)(C)[C@@H]5CC[C@]43C)[C@@H]2C1	.	.	/	.	/
CCc1cc(C(=O)Nc2nc(-c3ccccn3)cs2)sc1C	.	.	.	365	.
O=C(O)c1ccccc1NS(=O)(=O)c1cccc(-n2sc3ccccc3c2=O)c1	.	.	.	407	.
SMILES	Mtb betalactam	BioA inh	Sa ugtP lethal	PfHsp40 yeast	Sa RN4220 lethal
Cc1ccc([N+](=O)[O-])cc1N(CC(=O)Nc1ccc(S(=O)(=O)Nc2cccc(C(F)(F)F)c2)cc1)S(C)(=O)=O	.	.	.	.	87.8
Cc1ccc(SCCNC(=O)c2ccc([N+](=O)[O-])c(C)c2)cc1	.	.	.	.	.
Cn1c(CC(=O)NC(C)(C)CO)c(Sc2ccccc2)c2ccccc21	.	.	.	.	.
C=C1C(=O)[C@@]23C(O)CC4C(C)(C)CCC(O)[C@]4(C)C2CC(O)C1C3O (stereo not given in full)	/	/	.	/	.
COc1cccc(/C=C/c2ccc3cccc(O)c3n2)c1OC	.	.	/	.	/
COc1ccc(-c2ccc3c(c2)C2CC3CCN2Cc2ccc(OC(F)(F)F)cc2)cc1 (stereo not given)	/	.	89.4	.	.
Cc1onc(-c2c(F)cccc2Cl)c1C(=O)NC1CC1	.	.	.	.	.
CC(C)(C)OC(=O)NCCCCCNC(=O)c1nc[nH]c1C(=O)NCCCCCNC(=O)OC(C)(C)C	.	.	.	45	.
Cc1nn2c(NCc3ccccn3)cc(C(C)C)nc2c1-c1ccccc1	.	/	.	37	.
Cc1ccc(COc2ccc(Br)cc2C=NO)cc1	/	/	100	/	.
Cc1cccc2sc(NNC(=O)c3ccc(S(=O)(=O)N4CC(C)CC(C)C4)cc3)nc12 (stereo not given)	.	.	.	285	.
COc1cc(OC)c(C2SCCS2)c(OC)c1	.	.	.	.	.
O=C(COc1ccc(F)cc1)Nc1nc(-c2ccccn2)cs1	.	.	.	.	.
C/C(=N\NC(=S)NCc1ccccc1)c1cccc(Br)c1	/	/	/	135.6	/
CC(C)NC(=O)N(C)CC1Oc2ccc(NS(=O)(=O)c3ccccc3)cc2C(=O)N(C(C)CO)CC1C (stereo not given)	/	/	.	/	.
COC(=O)C1=C(c2ccc(F)cc2OCc2ccccc2)CC2CCC1N2C(=O)NC1CCN(Cc2ccccc2)CC1 (stereo not given)	/	/	.	/	.
CCN1C(=O)/C(=C2\C=Cc3cc(C)ccc3N2CC)OC1=S	.	.	/	.	/
CCCNC(=S)N1CCN(c2nc(C)nc3sc4c(c23)CCCC4)CC1	.	.	.	32	.
CC(=O)N1N=C(c2ccc(Cl)cc2)CC1c1ccc([N+](=O)[O-])cc1 (stereo not given)	.	.	.	.	.
CCCSc1cc(N2CCCC2)nc(-c2ccccc2)n1	.	.	.	.	.
O=C(C=Cc1ccccc1Cl)c1cccnc1	/	/	.	/	.
COc1cccc(N2CCN(c3nc(-c4ccccc4C)cc(=O)[nH]3)CC2)c1	.	.	.	108	.
O=[N+]([O-])c1ccc(COc2ccccc2C=NO)cc1	/	/	.	/	.
CN1C(=CC(=O)c2cccnc2)Sc2ccccc21	/	/	.	/	.
CCCCCn1c(=O)c(C(=O)Nc2ncccc2C)c(O)c2ccccc21	.	.	101	.	.
SMILES	Mtb betalactam	BioA inh	Sa ugtP lethal	PfHsp40 yeast	Sa RN4220 lethal
O=[N+]([O-])c1cccnc1N1CCC(c2cc(-c3cccc(C(F)(F)F)c3)n[nH]2)CC1	.	.	90	.	.
COc1cccc(OC)c1C(=O)NC(C)C12CC3CC(CC(C3)C1)C2 (stereo not given)	.	.	.	83.9	.
COCc1cc(Sc2cccc(Cl)c2Cl)nc(-c2ccccc2)n1	.	.	91	.	.
O=C(Cc1cccs1)Nc1ccc(N2CCOCC2)cc1	.	.	.	35	.
Nc1nonc1C(=O)NN=Cc1cc(Br)ccc1O	/	/	.	/	.
OCCC1CC(O)C(O)[C@@]2(CCCO2)O1 (stereo not given in full)	/	/	.	/	.
COc1cc2c(c(OC)c1OC)-c1ccc(OC)c(=O)cc1[C@@H](NC(C)=O)CC2	.	.	/	.	/
